Pf growth 48h – P. falciparum growth inhibition at 48 hours (one generation) | P. falciparum luciferase growth in erythrocytes, 48 h | Potency, µM (highest dose often 28.7 µM), hits mostly inhibitors | 310,000 compounds, 5.9% hits
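Growth was read as firefly luciferase luminescence after a 48 h, 37 C, 5% CO2 exposure of compounds to reporter-bearing P. falciparum cultures (0.1% parasitemia, 2% hematocrit final) in Albumax-supplemented RPMI 1640.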
LmPK inh – blocks Leishmania mexicana pyruvate kinase activity. Potency, µM (doses to about 57.5 µM), usual class: inhibitors. 290,000 compounds, 0.37% hits. AID 1721. purified LmPK, Kinase-Glo ATP luminescence, 1 h. Q27686
Target sequence (Q27686 whole entry, looked up): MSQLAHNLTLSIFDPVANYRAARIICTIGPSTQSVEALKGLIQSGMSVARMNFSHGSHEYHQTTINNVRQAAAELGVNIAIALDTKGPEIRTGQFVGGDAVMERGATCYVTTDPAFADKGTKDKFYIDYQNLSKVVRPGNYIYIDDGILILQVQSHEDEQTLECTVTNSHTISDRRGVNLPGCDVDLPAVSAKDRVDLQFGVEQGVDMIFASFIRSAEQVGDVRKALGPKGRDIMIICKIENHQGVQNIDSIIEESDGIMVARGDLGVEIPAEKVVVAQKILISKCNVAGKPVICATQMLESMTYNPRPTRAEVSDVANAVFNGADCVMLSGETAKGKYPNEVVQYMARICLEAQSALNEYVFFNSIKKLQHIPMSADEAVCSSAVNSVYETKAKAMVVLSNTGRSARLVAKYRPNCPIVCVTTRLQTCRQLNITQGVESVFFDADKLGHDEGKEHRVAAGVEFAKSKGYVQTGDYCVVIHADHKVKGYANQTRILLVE
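In 50 mM imidazole pH 7.2 with 7 mM MgCl2, LmPK (0.1 nM) turned over PEP (0.5 mM) and ADP (0.1 mM) for 1 h at room temperature. Luciferase read-out of ATP.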
Pf growth 96h – P. falciparum growth inhibition at 96 hours. AID 504834. Potency, µM (top dose mostly 28.7 µM), actives largely listed as inhibitors. P. falciparum luciferase reporter growth, 96 h. 320,000 compounds, 6.9% hits
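Plates of compound plus infected erythrocytes (2% hematocrit, 0.05% parasitemia final) incubate 96 hours, 37 C, 5% CO2. Detection reagent added; reduced luminescence from the parasites' luciferase reporter flags inhibition.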
Shiga toxin inh – blocks Shiga toxin action in Vero cells. Vero cells, Shiga toxin protein synthesis inhibition reporter. inhibition, % at 38.7 µM. 290,000 compounds, 9.2% hits; in the data active = inhibition mostly above about 28%, no sharp cut-off; inactive = mostly below about 43%
CHX counter – counter-screen for Shiga toxin inhibitors: cycloheximide protein synthesis inhibition | AID 2314 | 300,000 compounds, 12% hits | max response, % | cell reporter, cycloheximide protein synthesis inhibition counterscreen; in the data active = max response mostly above about 13%, no sharp cut-off; inactive = mostly below about 14%; also: read at 38.3 µM for the half of the compounds with a filed dose
Large screens that a line does not name were inactive. An excerpt weighted towards active compounds, which were near 22% of everything screened. Unless noted, calls follow the shape of the dose curve; as a rule, active = well fitted inhibition curve with a large enough effect; inconclusive = small, poorly fitted or top-dose-only effect, or another doubt; inactive = no such curve, though single readings can be large or run the other way.

COc1cc(COC(=O)Oc2ccc(CNC(C)=O)cc2OC)c([N+](=O)[O-])cc1OC	none (no result: LmPK inh, Shiga toxin inh, CHX counter)
COc1ccc(C(=O)Nc2nnc(SCC(=O)NC3CCCC3)s2)c(OC)c1	Shiga toxin inh 96, CHX counter 42
CN(Cc1ccco1)S(=O)(=O)c1nnc(NC(=O)c2cccc(Cl)c2)s1	Shiga toxin inh 63.8, CHX counter 35.5
CC1=NN(C(N)=S)C(=O)C1N=Nc1ccc(Br)cc1 (centres undefined)	Pf growth 48h 9.3µM, Pf growth 96h inconclusive, CHX counter 39
Cc1cc(C)c(S(=O)(=O)N2CCN(C(=O)CCn3nc(C)c(C)c3C)CC2)c(C)c1	Pf growth 48h inconclusive
COc1ccc(NC(=O)c2oc3ccc(S(=O)(=O)N4CCC5(CC4)OCCO5)cc3c2C)cc1	Pf growth 48h 3.7µM
Cc1ccc(S(=O)(=O)N(C)C)cc1NC(=O)Nc1ccccc1	Pf growth 48h 4.15µM
Cc1cccc(/C=C/C(=O)c2cc(Br)ccc(=O)c2O)c1	Pf growth 48h inconclusive (no result: Pf growth 96h)
CCCCNC(=O)/C=C1\Sc2ccccc2NC1=O	Pf growth 96h inconclusive
COc1ccc(C(=O)Oc2ccc(/C=N/Nc3ccc(Cl)c(C(=O)O)c3)cc2OC)cc1	Shiga toxin inh 93, CHX counter 21
O=C(Nc1cccc(Cl)c1)Nc1cccc(Cl)c1	Pf growth 48h 3.7µM, Shiga toxin inh 68, CHX counter 20
CC1=C(C(=O)Nc2ccccc2)C(c2ccccn2)n2nc(CCCO)nc2N1 (centres undefined)	none
CCOc1ccccc1N1CCN(CC(=O)NC(C)c2ccccc2)CC1 (centres undefined)	Pf growth 96h inconclusive
c1ccc(-c2nc(NC3CCCC3)c3ccccc3n2)cc1	Pf growth 48h inconclusive, Pf growth 96h 10µM
Cc1ccc2ncccc2c1NC(=S)NC(=O)c1ccccc1	Pf growth 48h inconclusive
Cc1cccc(NC(=O)COc2ccc3c(c2)CCC3)n1	none (no result: LmPK inh, Shiga toxin inh, CHX counter)
O=C(c1cc2ccccc2o1)c1nc2c(n1O)CCCCC2	Shiga toxin inh 83, CHX counter 47 (no result: Pf growth 96h)
CCOC(=O)c1ccc2c(c1)nc(-c1ccccn1)n2CC	Shiga toxin inh 107, CHX counter 61
CCn1cnc2sc(C(=O)Oc3cccc(C)c3)c(C)c2c1=O	Pf growth 96h inconclusive, Shiga toxin inh 78.8, CHX counter 28.7
Cc1[nH]c(C)c(C(=O)/C=C/c2ccc([N+](=O)[O-])cc2)c1C	Pf growth 48h inconclusive, Shiga toxin inh 129, CHX counter 60
O=Cc1ccccc1OS(=O)(=O)c1ccccc1	none
CCOc1ccc(/C=C2\SC(=O)N(c3ccc(O)cc3)C2=O)cc1OC	CHX counter 20.0
Cc1cccc(N2CC(C(=O)Nc3nccs3)CC2=O)c1C (centres undefined)	none
CNc1c(NS(=O)(=O)c2ccc(C3CCCCC3)cc2)c(=O)oc2ccccc12	none
COc1cc(/C=N/n2cnnc2)ccc1OCc1ccc(C)cc1	none (no result: Pf growth 96h)
O=C(Nc1cc2c3c(c1)CC(=O)N3CCC2)c1c(F)cccc1F	none (no result: LmPK inh, Shiga toxin inh, CHX counter)
OC[C@@H]1OC(O)[C@@H](O)[C@H](O)[C@@H]1O (some centres undefined)	none (no result: Pf growth 48h, LmPK inh, Pf growth 96h)
O=C(O)CCSc1nnc(-c2ccc3c(c2)OCO3)o1	Pf growth 96h inconclusive
CN(CCCNC(=O)c1cccc(N2CCCC2=O)c1)c1ccccc1	Pf growth 48h inconclusive, CHX counter 16
Cc1cccc(N=N/C(=C\O)C(=O)c2ccc(Br)cc2)c1	none
O=C(CSc1nnc(-c2ccc(F)cc2)o1)Nc1ccc(S(=O)(=O)N2CCCCCC2)cc1	Pf growth 48h 9.3µM
COc1ccc(NS(=O)(=O)c2cccc(C(=O)NCC(c3ccc(OC)cc3)N3CCOCC3)c2)cc1 (centres undefined)	Pf growth 48h inconclusive, Pf growth 96h inconclusive
